Compound activity (PubChem BioAssay)
Pf Dd2 inh – qHTS Primary assay for Inhibitors of Plasmodium falciparum Dd2 growth in vitro; P. falciparum Dd2 growth, SYBR Green, 72 h; Potency, µM (doses to about 28.9 µM), hits mostly inhibitors; hit rate 4.3% among 120,000; AID 1347417, 2020; active = well fitted inhibition curve with a large enough effect; note: nearly all actives have a fitted effect of over 65% in size
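Infected erythrocytes (Dd2, 0.3% parasitemia, 2.5% hematocrit final) are added to compound in RPMI-1640/Albumax II medium, grown 72 h at 37C in low oxygen, then lysed with saponin/Triton-X containing SYBR Green and read by fluorescence.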
Hits are given with their value; n = inactive; [ ] = another dose, or the depositor's remark. The full list was thinned out, with hits kept by preference.

SMILES | Pf Dd2 inh
O=C(c1ccccc1F)N1CCC2(C1)C(=O)N(c1ccccc1)c1ccccc12 (stereo not drawn) | n
CNc1ccnc(N2CCC3(CCCN(C4CCOCC4)C3=O)C2)n1 (stereo not drawn) | n
Cc1ccc2nc(SCCC(=O)N3CC[C@@](C)(O)[C@@H](O)C3)cc(C)c2c1 | n
CC(C)N1C(=O)C2(CCCC2)C1C(=O)N1CCc2ccccc21 (stereo not drawn) | n
CC1CCC2(CC1)NC(=O)N(CC(=O)NC(C)c1ccccc1)C2=O (stereo not drawn) | n
COc1cc(=O)n2c(c1C(=O)NCC1CCOc3ccccc3C1)CCNCC2 (stereo not drawn) | n
Cc1oc(C(O)c2ccccc2)nc1C(=O)Nc1ccc2c(c1)NC(=O)CO2 (stereo not drawn) | 10µM
CCOc1ccc(NC(=O)c2c(NCc3sccc3C)sc3c2CCCCC3)cc1 | 11.2µM
Cn1c(=O)c2c(nc(SCC(=O)Nc3ccccc3)n2Cc2ccccc2F)n(C)c1=O | n
CCc1nnc2ccc(NCc3ccc(F)cc3)nn12 | 7.1µM
CC(=O)N1CCC(Cc2ccc(C(=O)N(C)Cc3cccnc3)cc2)CC1 | n
Cc1ccc(C(=O)N2CCCN(C(=O)C3CC3)C(c3ccccc3)CC(=O)NCC2)cn1 (stereo not drawn) | n
O=C(CCC[C@@H]1[C@H]2CCCN3CCC[C@@H](CN1C(=O)Nc1ccccc1F)[C@@H]23)Nc1ccccc1 | n
COc1ccc(C(=O)N[C@@H]2CCC[C@@H]2C(=O)N2CCN(c3cc(C)ccc3C)CC2)cc1 | 5.01µM
O=C(NCc1ccccc1Cl)c1csc(N2CCN(c3ccc(F)cc3)CC2)n1 | n
COC(=O)[C@H](Cc1ccc(OC)cc1)NC(=O)[C@H]1CN(C(=O)c2ccc(N(C)C)cc2)CCN1C(=O)C1CCCCC1 | 0.4µM
COc1cc2nc(NCCc3cccc(C)c3)n3nc(-c4ccccc4)nc3c2cc1OC | 0.5µM
CCOC(=O)c1c(NC(=O)COc2ccc(Br)cc2)sc2c1CCCC2 | n
CO[C@H]1[C@H](NC(=O)CCOc2ccccc2)c2ccccc2C12CCNCC2 | n
CCN1C(=O)C2CC3(CCN(C(=O)CCc4ccccc4)CC3)CN2C1=O (stereo not drawn) | n
COCCOC1CCOC2(CCN(C(=O)c3ccccc3OC)CC2)C1 (stereo not drawn) | n
Cc1nc(N2CCCC2)c2c(C(=O)N3CCN(c4cc(Cl)ccc4C)CC3)c(C)oc2n1 | 13µM
CCOc1ccccc1CNC(=O)[C@H]1CCC[C@H]1NC(=O)c1ccc(OC)cc1 | 11µM
CCCCNC(=O)c1ccc(CN2C(=O)NC3(CCS(=O)(=O)CC3)C2=O)cc1 | n
CN(C)C[C@@H]1CN(S(C)(=O)=O)C[C@H]1NC(=O)c1cscn1 | n
SMILES | Pf Dd2 inh
COC[C@@H]1CN(C(=O)c2cccn2C)C[C@H]1c1nc(C2CC2)no1 | n
Cc1ccc(CN2C(=O)OC(c3cccc(NC(=O)Cc4ccccc4)c3)C2C(=O)N2CCCC2)cc1 (stereo not drawn) | n
CCOc1ccc(C2c3c(oc4ccc(C)cc4c3=O)C(=O)N2CCCN(C)C)cc1OC (stereo not drawn) | n
COC[C@@H]1CN(Cc2cc(F)c(F)c(F)c2)C[C@H]1C(N)=O | n
COc1cc2c(=O)c(S(=O)(=O)c3ccc(F)cc3)cn(Cc3ccccc3C)c2cc1OC | 11.2µM
Cc1ccc(CNC(=O)CCc2cn(Cc3ccc(C)cc3)c3ccccc23)cc1 | n
CN(C)C(=O)c1ccc(-c2ccc(N3CCCCCC3)nc2)cc1 | n
CN(Cc1ccc(F)cc1)C(=O)c1ccc(Cl)nc1 | n
CC(=O)NCCCC(=O)N1CCN(C2CCNCC2)C(=O)C1 | n
CCOc1ccccc1NC(=O)c1sc2nc(-c3ccc(OC)cc3)ccc2c1N | n
COc1ccc2cc(C(=O)N3CCC4(CC3)CC(c3nc(C)no3)N(C)C4)[nH]c2c1 (stereo not drawn) | n
O=C(CC1CCCCC1)Nc1cccc(-c2nnc3n2CCCC3)c1 | n
CSCCC(NS(=O)(=O)c1ccc2c(c1)oc(=O)n2C)C(=O)N1CCN(c2cc(C)ccc2C)CC1 (stereo not drawn) | n
CO[C@H]1C(=O)N(C(C)C)[C@H]1C1CCN(Cc2cccc(C#N)c2)CC1 | 10µM
Oc1ccc(-c2nc(C3CC3)nc3c2CN(Cc2ccsc2)CC3)cc1 | 7.08µM
Fc1ccc(OC2CN(Cc3ccsc3)C2)cc1F | n
CCc1ccc(N2CC(c3noc(-c4ccc(OC)nc4OC)n3)CC2=O)cc1 (stereo not drawn) | n
CCNC(=O)Nc1ccc(OCC(=O)NCc2cccs2)nc1 | n
O=C(C[C@H]1NC(=O)c2ccccc2NC1=O)NCCc1ccccn1 | n
O=[S+]1([O-])NCC2(CCN(Cc3cccc4ccccc34)CC2)Nc2ccccc21 | n
CCCn1nccc1C(=O)N1CCCC(CCc2cccc(C(F)(F)F)c2)C1 (stereo not drawn) | n
Cc1ccc([C@H]2CN(C(=O)c3[nH]nc(N)c3-c3ccccc3)C[C@@H]2N)o1 | n
c1cnc(N2CCOCC2)c(OC2CCNC2)n1 (stereo not drawn) | 1.4µM
CN(CC1CCOC1)C(=O)Nc1cccc(Cl)c1 (stereo not drawn) | n[5.79 µM]
CCCC1c2nccn2CCCN1C(=O)Cn1c(=O)oc2ccccc21 (stereo not drawn) | n
SMILES | Pf Dd2 inh
Cc1cc(C(=O)N2CCCC2c2nc(CCOCC3CCCC3)no2)nn1C (stereo not drawn) | n
CN(C)CCCNC(=O)C1CCCN(S(=O)(=O)c2ccccc2)CCC(=O)NCC1 (stereo not drawn) | n
O=C(C1CN(c2cccc(Cl)c2)C(=O)N1)N1CCCC1 (stereo not drawn) | n
CCOC(=O)C[C@@H]1C[C@@H](C(C)C)[C@H](CNC(=O)c2cccnc2)C=C1C | n
Cc1cnc(C(=O)N2C[C@@H](Oc3ccccc3)C[C@H]2C(=O)N2CCCC2)cn1 | n
Cc1ccc(CC2CCOC3(CCN(C(=O)c4cccc(C#N)c4)CC3)C2)cc1 (stereo not drawn) | n
COc1c(F)cc(CNCC2(O)CCCNC2)cc1F (stereo not drawn) | n
O=C(Cc1cccc(F)c1)N1CCC(Cc2nncn2-c2ccccc2)CC1 | n
O=C(c1ccc2c(c1)N(Cc1cccc(Cl)c1)C(=O)c1ccccc1S2(=O)=O)N1CCCC1 | n
CCCCCSc1nnc2c(n1)[nH]c1c(C)cccc12 | 4µM
CC(NC(=O)c1cc2c(s1)CCN(C(=O)c1ccccc1)C2)c1ccc(F)cc1 (stereo not drawn) | n
Cc1nc2c(c(-c3ccc(Cl)cc3)n1)CCN(C(=O)c1ccccc1)CC2 | n
CC1=C[C@@H](CNC(=O)CC2(CC(=O)O)CCCC2)[C@H](C(C)C)C[C@H]1Cc1nc2ccc(F)cc2[nH]1 | n
CCC[C@@H]1CN(S(=O)(=O)c2ccc(OC(F)F)cc2)C[C@H]1N(C)C | 5.62µM
O=C(NCCc1ccccn1)c1cccnc1OC1CCNCC1 | n
COc1ccccc1CNC[C@H]1O[C@@H]2C[C@@H](CC(=O)NC(C)C)O[C@@H]2[C@@H]1O | n
C[C@H](C(=O)NCCN1CCOCC1)C1CC[C@@]2(C)Cc3sc(CSc4ccccc4)nc3[C@@H](C)[C@@H]2[C@H]1O (stereo partly drawn) | n
